FMDV inh: High Throughput Screening for Foot and Mouth Disease Virus Antivirals | 410,000 tested, 1.2% active | AID 1159524, 2015 | FMDV antiviral cell-based qHTS | Potency, µM (titrated, usually from 57.9 µM), inactives show at the highest dose activity change, negative = inhibition, usual class: inhibitors; calls by dose curve; tested in HEK293T cells; note: read-out not given here; potency is the fitted concentration of half-maximal effect; nearly all actives have a fitted effect of over 45% in size
TbPYK inhibitor: qHTS of Trypanosoma Brucei Inhibitors. TbPYK enzyme, Kinase-Glo Plus ATP luminescence, 45 min. Potency, µM (highest dose often 76.8 µM), for the others: top-dose activity, negative = inhibition, most hits filed as inhibitors. 410,000 tested, 0.12% active. AID 624173, 2012; note: potency is the fitted concentration of half-maximal effect; nearly all actives have a fitted effect of over 50% in size
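Activity of T. brucei pyruvate kinase was followed by Kinase-Glo Plus luminescence after the enzyme reacted 45 min at room temperature with 130 uM ADP (final) and substrate. Test compounds were added before ADP at multiple concentrations.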
Giardia FBPA inh-1: qHTS Assay for Inhibitors of Fructose-1,6-bisphosphate Aldolase from Giardia Lamblia; A8B2U2; purified Giardia FBPA; Potency, µM (doses to about 59.6 µM), for inactives: at the highest dose activity, negative = inhibition, hits mostly inhibitors; 290,000 tested, 0.71% active; note: potency is the fitted concentration of half-maximal effect; nearly all actives have a fitted effect of over 55% in size
Target sequence (A8B2U2 whole entry, looked up): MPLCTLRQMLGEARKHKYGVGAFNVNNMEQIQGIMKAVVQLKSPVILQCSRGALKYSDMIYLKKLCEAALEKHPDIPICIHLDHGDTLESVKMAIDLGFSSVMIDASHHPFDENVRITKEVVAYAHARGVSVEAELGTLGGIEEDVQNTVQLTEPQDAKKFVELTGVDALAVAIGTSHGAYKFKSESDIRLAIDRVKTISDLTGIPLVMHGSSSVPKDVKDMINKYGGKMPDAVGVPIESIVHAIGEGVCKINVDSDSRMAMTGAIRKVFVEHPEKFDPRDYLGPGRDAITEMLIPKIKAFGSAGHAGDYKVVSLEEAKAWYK
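40 nM FBPA preincubated 10 min at RT with compound (up to 57.5 uM final), then substrate plus GAPDH/TPI/NAD/arsenate coupling and diaphorase/resazurin added. Fluorescence read after 20 min at RT, 525/598 nm.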
RE007 growth inh: qHTS Assay for Inhibitors of the HIV-1 protein Vpr; S. pombe RE007 Vpr strain, BacTiter-Glo ATP luminescence, 24 h; Potency, µM (doses to about 92.2 µM), for inactives: at the top dose activity change, negative = less growth, most hits filed as inhibitors; 360,000 tested, 0.21% active; AID 651644, 2012; active = well fitted falling curve with a large enough effect; inconclusive = small, poorly fitted or top-dose-only effect; inactive = no such curve, though single readings can be large or run the other way; note: potency is the fitted concentration of half-maximal effect; nearly all actives have a fitted effect of over 50% in size
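Fission yeast RE007 carrying one integrated HIV-1 vpr copy, seeded at OD 0.01 in PMG+AL medium with 23 nL pinned compound. Grown 24 h at 30 degrees; viability read by BacTiter-Glo luminescence after 5 min.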
Sm TGR inh: qHTS Assay for the Inhibitors of Schistosoma Mansoni Peroxiredoxins; Schistosoma mansoni thioredoxin glutathione reductase (TGR), Q962Y6; purified TGR, DTNB reduction, TNB absorbance 405 nm; Potency, µM (highest dose often 114 µM), inactives show top-dose activity change, negative = inhibition, usual class: inhibitors; 360,000 tested, 3% active; AID 485364, 2010; note: potency is the fitted concentration of half-maximal effect; nearly all actives have a fitted effect of over 60% in size
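Kinetic colorimetric format: TGR-catalysed, NADPH-driven DTNB reduction monitored via TNB absorbance. Enzyme dispensed at 20 nM; compound exposure 15 min at room temperature before reaction start.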
HCMV inh: qHTS Assay for inhibitors of the human cytomegalovirus (HCMV); HFF cells, HCMV-luciferase reporter, 72 h; active compounds read low; activity change, negative = inhibition, % at 57.5 µM; 410,000 tested, 4.5% active; in the data active = activity change below about -60%; inconclusive = no clear call, values can overlap the other calls; inactive = above about -39%
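Two-dose cell screen: HFF monolayers treated with compounds and infected with luciferase-expressing HCMV at 1 PFU/cell, 72 h at 37C, then lysed for luciferase measurement.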
Giardia growth: qHTS Assay for Inhibitors of Fructose-1,6-bisphosphate Aldolase from Giardia Lamblia: Giardia lamblia growth inhibition. shares compounds with Giardia FBPA inh-1. Giardia lamblia trophozoite growth inhibition. Potency, µM (series often up to 57.5 µM), without a hit: at the highest dose activity change, negative = inhibition, actives largely listed as inhibitors. 1,500 tested, 5% active;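 note: potency is the fitted concentration of half-maximal effect; trophozoites exposed to compound for 48 h at 37 °C; nearly all actives have a fitted effect of over 70% in size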
Mammalian tox: qHTS Assay for Inhibitors of Fructose-1,6-bisphosphate Aldolase from Giardia Lamblia: Mammalian cellular toxicity | shares compounds with Giardia FBPA inh-1 | mammalian cell viability counter-screen, qHTS | Potency, µM (series often up to 57.5 µM), for the others: at the top dose viability change, negative = toxicity, hits mostly inhibitors | 1,500 tested, 4% active;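 note: Chinese hamster ovary cells used as mammalian cytotoxicity surrogate; viability measured as cellular ATP by luminescence; potency is the fitted concentration of half-maximal effect; compound exposure lasted 48 h before reading; nearly all actives have a fitted effect of over 60% in size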
Giardia FBPA inh-2: qHTS Assay for Inhibitors of Fructose-1,6-bisphosphate Aldolase from Giardia Lamblia: Primary screen confirmation. shares compounds with Giardia FBPA inh-1. purified Giardia aldolase enzyme activity, qHTS. Potency, µM (top dose mostly 57.5 µM), inactives show at the highest dose activity change, negative = inhibition, usual class: inhibitors. 1,500 tested, 5% active. AID 2787, 2010; note: potency is the fitted concentration of half-maximal effect; nearly all actives have a fitted effect of over 45% in size
Rabbit FBPA inh: qHTS Assay for Inhibitors of Fructose-1,6-bisphosphate Aldolase from Giardia Lamblia: Rabbit FBPA Selectivity. 1,500 tested, 4% active. shares compounds with Giardia FBPA inh-1. Potency, µM (top dose mostly 57.5 µM), inactives show at the highest dose activity, negative = inhibition, most hits filed as inhibitors. AID 2794, 2010. Rabbit muscle FBPA enzyme inhibition, selectivity counter-screen; note: potency is the fitted concentration of half-maximal effect; nearly all actives have a fitted effect of over 60% in size
Target sequence (P00883 whole entry, looked up): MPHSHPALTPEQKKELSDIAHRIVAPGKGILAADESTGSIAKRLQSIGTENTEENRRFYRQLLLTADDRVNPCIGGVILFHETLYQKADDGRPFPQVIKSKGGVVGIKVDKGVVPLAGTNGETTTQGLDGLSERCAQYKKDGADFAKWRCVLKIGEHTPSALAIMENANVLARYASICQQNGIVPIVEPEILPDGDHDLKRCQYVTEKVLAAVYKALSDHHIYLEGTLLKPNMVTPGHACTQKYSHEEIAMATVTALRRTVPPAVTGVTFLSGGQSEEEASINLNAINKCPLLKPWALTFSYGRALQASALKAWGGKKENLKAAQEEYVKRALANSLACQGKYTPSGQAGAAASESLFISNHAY
GAPDH counter: qHTS Assay for Inhibitors of Fructose-1,6-bisphosphate Aldolase from Giardia Lamblia: Coupling assay counterscreen confirmation; shares compounds with Giardia FBPA inh-1; GAPDH coupling enzyme counterscreen, biochemical, qHTS; Potency, µM (highest dose often 57.5 µM), without a hit: top-dose activity change, negative = inhibition, actives largely listed as inhibitors; 1,500 tested, 6% active; note: potency is the fitted concentration of half-maximal effect; nearly all actives have a fitted effect of over 55% in size
Active calls of the source: *; ? = inconclusive; nt = no result given; [ ] = dose if it differs, or a comment. Sampled rows, rich in hits. Any-hit rate of the full collection: about 7.7%. Unless noted, calls come from the whole dose curve; as a rule, active = well fitted curve in the direction sought with a large enough effect; inconclusive = small, poorly fitted or top-dose-only effect, or another doubt; inactive = no such curve, though single readings can be large; an effect the other way counts as inactive or inconclusive. % is set by controls: 0 for no effect and ±100 for the full control effect.

SMILES	FMDV inh	TbPYK inhibitor	Giardia FBPA inh-1	RE007 growth inh	Sm TGR inh	HCMV inh	Giardia growth	Mammalian tox	Giardia FBPA inh-2	Rabbit FBPA inh	GAPDH counter
COc1ccc(NC(=S)Nc2ccccc2OC)c(OC)c1	-7.3%	4.8%	-18.6%	-8.1%	nt	-19.7	nt	nt	nt	nt	nt
CCOC(=O)c1oc2c(O)c(O)ccc2c(=O)c1-c1nncn1-c1ccccc1	-13.8%	-7.0%	4.46µM*	-16.9%	-3.1%	79.1	-27.7%	-20.0%	?	?	-17.7%
O=C(O)CN1C(=O)CN=C(c2ccccn2)c2cc(Cl)ccc21	10.8%	2.2%	19.9µM*	0.9%	18.0%	19.9	-15.0%	-3.1%	-0.1%	7.5%	8.4%
O=C(NC(=S)N1CCN(Cc2ccccc2)CC1)c1cccnc1	16.3%	?	17.7µM*	-6.0%	-2.3%	3.5	?	11.9%	2.1%	2.6%	8.2%
O=C(O)COc1ccc(Br)cc1/C=N\Nc1ccccn1	-11.3%	2.3%	11.2µM*	1.1%	-6.7%	nt	-19.8%	-7.4%	4.5%	10.0%	14.9%
O=C(NC(=S)N1CCN(C/C=C/c2ccccc2)CC1)c1ccc(Cl)nc1	0.0%	-17.8%	7.92µM*	0.9%	-17.4%	-14.2	-14.1%[38.3 µM]	?	-2.4%	3.6%	-8.3%
CC(C)(C)c1ccc(C(=O)N2CCCN(C(=O)c3ccc(C(C)(C)C)cc3)CC2)cc1	?	-2.5%	0.4%	1.6%	-12.6%	-5.5	nt	nt	nt	nt	nt
CC(=O)c1cccc(NC(=S)NC(=O)c2cncc(Br)c2)c1	77.0%	-1.9%	12.6µM*	9.1%	?	-21.4	-10.2%[10.4 µM]	14.6%	9.4%	10.5%	6.6%
O=C(CSc1nnc(-c2cnccn2)n1Cc1ccco1)Nc1ccc(Br)cc1	0.0%	-5.2%	-0.3%	12.9%	?	-1.8	nt	nt	nt	nt	nt
COc1ccc(/C=C2\SC(=S)N(CCCC(=O)Nc3ccc(C(=O)O)cc3)C2=O)cc1OC	-10.6%	-2.4%	-8.2%	0.7%	6.3%	-7.6	nt	nt	nt	nt	nt
O=C(Nc1n[nH]c(=S)s1)c1ccco1	-6.6%	?	7.08µM*	11.3%	-1.5%	7.6	-5.4%[38.3 µM]	4.0%	39.8µM*	-11.5%	-20.6%
CN1C(=O)/C(=C/C=C/c2ccco2)C(=O)NC1=S	?	-10.2%	15.8µM*	-2.0%	?	0.0	27.8%	-5.0%	-20.4%	6.1%	22.5%
Cc1cc(/C=C2\C(=N)N3N=C(c4ccco4)SC3=NC2=O)c(C)n1Cc1ccccc1	-2.2%	-1.0%	2.8%	-15.4%	?	57.4	nt	nt	nt	nt	nt
CCC(C)NCCOc1ccc(C(C)(C)c2ccccc2)cc1 (stereo not given)	?	-4.4%	17.7µM*	6.6%	0.7%	?	?	-9.1%	8.9%	9.8%	-0.4%
Cc1ccc(C)n1-c1nnc(N2CCCC(C(=O)NCc3ccc(F)cc3)C2)s1 (stereo not given)	0.0%	-1.7%	nt	nt	?	-17.4	nt	nt	nt	nt	nt
COc1ccc(CNC(=O)Cn2ccc3cc(S(=O)(=O)N4CCCC4)ccc32)c(OC)c1	-16.1%	4.0%	nt	nt	0.2%	4.3	nt	nt	nt	nt	nt
COc1ccc(CCNCc2cc(C)n(-c3ccc(OC)cc3)c2C)cc1	-2.1%	14.5%	14.1µM*	-11.5%	50.1µM*	16.0	6.3%[10.4 µM]	-1.8%	6.4%	-5.4%	1.4%
O=[N+]([O-])c1ccc(O)c(/C=N/Nc2ccccn2)c1	-22.1%	-4.1%	5µM*	?	-6.5%	-101.5*	?	20µM*	?	4.2%	-28.4%
O=C(NC(=S)Nc1ccc2oc(=O)ccc2c1)c1cccc(Cl)c1	-8.7%	-0.3%	10µM*	-0.7%	-18.5%	-20.5	20µM*	10.7%	-1.1%	11.3%	6.1%
O=C(N/N=C/c1c(O)n(-c2ccccc2)c(=S)[nH]c1=O)c1ccccc1	62.7%	-19.0%	-15.7%	-3.5%	3.8%	89.3	3.9%[38.3 µM]	1.4%	?	-17.3%	?
Cc1ccc(OCCOCCN2CCCCC2)c([N+](=O)[O-])c1	18.6%	7.4%	19.9µM*	-17.2%	nt	?	27.6%	-11.1%	-6.7%	3.0%	4.3%
COc1cc(CNn2cn[nH]c2=S)ccc1OCC(=O)NC(C)(C)C	5.0%	?	10µM*	12.1%	-1.6%	-6.9	?	-1.0%	2.7%	-1.0%	13.0%
COc1ccc(CCN(Cc2ccccn2)C(=S)Nc2cccc(SC)c2)cc1OC	6.2%	1.9%	9.98µM*	-7.8%	24.8%	51.7	-6.1%[38.3 µM]	-25.5%	-11.2%	-8.0%	-3.5%
c1ccc(Cc2nnc3sc(-c4ccncc4)nn23)cc1	-6.2%	-5.6%	8.2%	-2.1%	-3.4%	?	nt	nt	nt	nt	nt
CC(C)CNC(=S)N1CCN(c2nc(-c3ccc(Cl)cc3)cs2)CC1	-29.2%	-8.0%	13.0%	3.1%	5.1%	?	nt	nt	nt	nt	nt
Cc1oc(-c2ccccc2NC(=O)C2CCC2)nc1CNC(=O)c1c(F)ccc(F)c1F	-8.1%	nt	nt	nt	nt	nt	nt	nt	nt	nt	nt
COC(=O)C1=C(O)/C(=C/c2ccc(OCC(=O)Nc3ccc(OC)cc3)cc2)N=C1C	-7.2%	-4.3%	nt	5.5%	nt	13.2	nt	nt	nt	nt	nt
CN(C)CCC=C1c2ccccc2COc2ccccc21	-9.7%[39.8 µM]	nt	nt	nt	nt	nt	nt	nt	nt	nt	nt
Fc1ccc(-n2c(-c3cccs3)nc3nc4ccccc4nc32)cc1	-5.7%	-8.9%	5.4%	-15.3%	6.0%	-4.4	nt	nt	nt	nt	nt

Compound activity (PubChem)
